18 compounds from PubChem BioAssay can be followed below.

The viability is a read-out of living cells in per cent, often relative to untreated cells.

The source made the active and inactive calls.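 Rule for the calls: active = normalized viability below 100% at a tested concentration; inactive = the rest.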

This assay in a line: drug combination growth inhibition, ovarian cancer – cell-based, oncology-focused library, rucaparib conditional, profiling panel (AID 1508598). The note with it: patient-derived ovarian cancer cells, CellTiter-Glo viability, 144 h; at 0.00122 µM; OCI-P5x cells; without rucaparib; hits give low values.
As to `N[C@@H]1CCCN(c2c(/C=C3\SC(=O)NC3=O)cccc2-c2ccccc2)C1`, the viability is 111% (inactive).
Regarding `C[C@@H]1C[C@H]2[C@@H]3CCC4=CC(=O)C=C[C@]4(C)[C@]3(F)[C@H](O)C[C@]2(C)[C@]1(O)C(=O)CO`, the viability is 123% (inactive).
On to `Cc1cc2c(C(=O)NC[C@H](C)c3ccccc3)c(O)c(O)cc2c(O)c1-c1c(C)cc2c(C(=O)NC[C@H](C)c3ccccc3)c(O)c(O)cc2c1O`, for which the viability was 89.2% (active).
The result for `Nc1nc(F)nc2c1ncn2[C@H]1O[C@H](CO)[C@@H](O)[C@@H]1O` reads 107% (inactive).
Take `COc1cccc2c1C(=O)c1c(O)c3c(c(O)c1C2=O)C[C@@](O)(C(=O)CO)C[C@H]3O[C@H]1C[C@H](N)[C@@H](O)[C@H](C)O1`: the viability is 106% (inactive).
Regarding `C=C1/C(=C/C=C2\CCC[C@@]3(C)[C@H]2CC[C@H]3[C@H](C)/C=C/[C@@H](C)C(C)C)C[C@H](O)C[C@@H]1O`, the viability was 99.9% (active).
Turning to `CO[C@H]1C[C@H]2CC[C@@H](C)[C@@](O)(O2)C(=O)C(=O)N2CCCC[C@H]2C(=O)O[C@H]([C@H](C)C[C@@H]2CC[C@H](OP(C)(C)=O)[C@H](OC)C2)CC(=O)[C@H](C)/C=C(\C)[C@@H](O)[C@@H](OC)C(=O)[C@H](C)C[C@H](C)/C=C/C=C/C=C/1C`, the viability is 59.6% (active).
For `C=CCNC1=C2C[C@@H](C)C[C@H](OC)[C@H](O)[C@@H](C)/C=C(\C)[C@H](OC(N)=O)[C@@H](OC)/C=C\C=C(\C)C(=O)NC(=CC1=O)C2=O`, the viability was 121% (inactive).
Next, `CC[C@]1(O)C[C@@H]2CN(CCc3c([nH]c4ccccc34)[C@@](C(=O)OC)(c3cc4c(cc3OC)N(C=O)[C@@H]3C45CCN4CC=C[C@](CC)([C@H]45)[C@H](OC(C)=O)[C@]3(O)C(=O)OC)C2)C1` (stereo partly drawn): 90.1% (active); `COc1cccc2c1C(=O)c1c(O)c3c(c(O)c1C2=O)C[C@@](O)(C(C)=O)C[C@H]3O[C@H]1C[C@H](N)[C@H](O)[C@H](C)O1`: 101% (inactive).
For `CCOc1ccc(Cc2cc([C@@H]3O[C@H](CO)[C@@H](O)[C@H](O)[C@@H]3O)ccc2Cl)cc1`, the viability was 98.1% (active).
Next, `CC(=O)[C@]1(O)Cc2c(O)c3c(c(O)c2[C@H](O[C@H]2C[C@H](N)[C@H](O)[C@H](C)O2)C1)C(=O)c1ccccc1C3=O`: 112% (inactive); `CCC1=CC2CN(C1)Cc1c([nH]c3ccccc13)[C@@](C(=O)OC)(c1cc3c(cc1OC)N(C)[C@H]1[C@@](O)(C(=O)OC)[C@H](OC(C)=O)[C@]4(CC)C=CCN5CC[C@@]31[C@H]54)C2` (stereo partly drawn): 1.02% (active); `CC(=O)O[C@H]1C(=O)[C@@]2(C)C([C@H](OC(=O)c3ccccc3)[C@]3(O)C[C@H](OC(=O)[C@H](O)[C@@H](NC(=O)c4ccccc4)c4ccccc4)C(C)=C1C3(C)C)[C@]1(OC(C)=O)CO[C@@H]1C[C@H]2O` (stereo partly drawn): 123% (inactive).
For the compound `CO[C@H]1C[C@H]2CC[C@@H](C)[C@@](O)(O2)C(=O)C(=O)N2CCCC[C@H]2C(=O)O[C@H]([C@H](C)C[C@@H]2CC[C@H](OC(=O)C(C)(CO)CO)[C@H](OC)C2)CC(=O)[C@H](C)/C=C(\C)[C@@H](O)[C@@H](OC)C(=O)[C@H](C)C[C@H](C)/C=C/C=C/C=C/1C`, the viability was 69.5% (active).
On to `CO[C@H]1/C=C\C=C(\C)C(=O)NC2=CC(=O)C(NCCN(C)C)=C(C[C@@H](C)C[C@H](OC)[C@H](O)[C@@H](C)/C=C(\C)[C@@H]1OC(N)=O)C2=O`, for which the viability is 114% (inactive).
Regarding `CC(C)(C(=O)NCC(F)(F)C(F)(F)F)C(=O)N[C@H]1C(=O)Nc2ccccc2-c2ccccc21`, the viability was 104% (inactive).
With `CC1(C)O[C@@H]2C[C@H]3[C@@H]4CCC5=CC(=O)C=C[C@]5(C)[C@]4(F)[C@H](O)C[C@]3(C)[C@@]2(C(=O)CO)O1`, the viability is 116% (inactive).
